{"source": "ChEMBL document CHEMBL3988442", "about": "“University of Dundee, Small-Polar-MMV Screening Library” (2021)", "note": "Out of some 48,000 compounds screened, about 13,000 (27%) showed an effect of 50% or more. The list shows a part of the results.", "data": [{"test_system": "Wolbachia pipientis", "test": "Anti-Wolbachia Cell-Based Screen", "format": "functional", "set-up": "scale not given: in the data most compounds retested in dose-response had high values", "conditions": "5 µM", "units": {"Percent Effect": "%"}, "values": [{"compound": "Cn1cccc1C(=O)N1CC[C@H]2[C@@H]1CCC(=O)N2c1ccccc1", "Percent Effect": -9.424}, {"compound": "COc1cc(CNc2nc(C3CC3)no2)cc(OC)c1OC", "Percent Effect": 3.811}, {"compound": "O=C(NCc1cc(=O)n2c(n1)CN(CC1CCOC1)CCC2)C1CC1.O=C(O)C(F)(F)F", "note": "(centres undefined)", "Percent Effect": -7.493}, {"compound": "COCc1noc(CCNc2nc(CC3CC3)nc3c2CCNCC3)n1", "Percent Effect": -2.883}, {"compound": "CSC(C)(C)CNC(=O)NCC[S+]([O-])c1ccccc1F", "note": "(centres undefined)", "Percent Effect": 3.709}, {"compound": "Cc1cn2c(n1)CCC(NC(=O)c1csc(C(C)C)n1)C2", "note": "(centres undefined)", "Percent Effect": 134.7}, {"compound": "COCCc1noc(C2CCN(S(=O)(=O)c3cccs3)CC2)n1", "Percent Effect": -5.417}, {"compound": "CC1(c2ccccc2)CCC(=O)N(CCCN2CCOCC2)C1", "note": "(centres undefined)", "Percent Effect": 6.196}, {"compound": "CCN(CC(=O)NC)S(=O)(=O)N1CCCCCC1", "Percent Effect": -4.569}, {"compound": "Cc1nn2c(NCC(=O)NC3CC3)cc(-c3ccccc3)nc2c1C", "Percent Effect": 7.066}, {"compound": "O=C(O)C(F)(F)F.O=S(=O)(C1CC1)N1CCC2(CN(c3ccccn3)C2)C1", "Percent Effect": 2.12}, {"compound": "Nc1cc2c(nn1)CCN(C(=O)c1cccnc1Oc1ccccc1)C2", "Percent Effect": -19.15}, {"compound": "CCN(C)C(=O)c1cccc(C(=O)N(C)Cc2cccc(O)c2)c1", "Percent Effect": 101.4}, {"compound": "COc1ccc(-n2ccc(C(=O)N(C)C(C)C3(C)CC3)n2)cc1", "note": "(centres undefined)", "Percent Effect": 114.7}, {"compound": "Cc1nsc(NCCNS(=O)(=O)c2cccc(Cl)c2)n1", "Percent Effect": 1.185}, {"compound": "COCCN(C)C(=O)Nc1cc2c(cc1SC)OCCO2", "Percent Effect": -4.661}, {"compound": "Cc1cc(CN2CCN(C(=O)C3CCC3)[C@@H]3CS(=O)(=O)C[C@@H]32)ccc1F", "Percent Effect": -7.739}, {"compound": "Cc1ncsc1CN1C[C@@H](OCC(=O)N(C)C)[C@H]2OCCC[C@H]21.O=C(O)C(F)(F)F", "Percent Effect": -4.628}, {"compound": "COCCCOC1CN(C(=O)c2[nH]nc3c2CCCC3)C1", "Percent Effect": -6.811}, {"compound": "CCn1cnnc1CCNc1nc(C)cc(C)c1C#N", "Percent Effect": 126.1}, {"compound": "O=C1CCC2(CCN(Cc3ccc(F)cc3Cl)CC2)CN1CCO", "Percent Effect": -18.28}, {"compound": "NC(=O)Nc1cccc(CNC(=O)CCCc2ccccc2)c1", "Percent Effect": 3.307}, {"compound": "CCCN1CCC2(CC1)CN(C(=O)c1cccnc1)c1ccc(F)cc12.O=C(O)C(F)(F)F.O=C(O)C(F)(F)F", "Percent Effect": 115.7}, {"compound": "O=C(Nc1ccccc1)N1CCn2c(nnc2C2CCNCC2)C1", "Percent Effect": 105.9}, {"compound": "Cc1noc(C)c1CN1CCN(Cc2nccn2C)CC1", "Percent Effect": -9.314}, {"compound": "Cc1nn(C)c(N(C)C)c1CNCC(O)COc1ccc(F)cc1", "note": "(centres undefined)", "Percent Effect": -24.06}, {"compound": "CCN1C(=O)CCCC12CCCN(C(=O)c1ccoc1)C2", "note": "(centres undefined)", "Percent Effect": -0.6496}, {"compound": "O=C(NCCc1c[nH]cn1)C1CCCN(Cc2ccco2)C1", "note": "(centres undefined)", "Percent Effect": -20.31}, {"compound": "COCCn1cc(NC(=O)NC(C)CCc2ccccc2)ccc1=O", "note": "(centres undefined)", "Percent Effect": -2.537}, {"compound": "CCn1ccc2ccc(CN3CCCC3c3nc(C(C)C)no3)cc21", "note": "(centres undefined)", "Percent Effect": -10.44}, {"compound": "Cc1nnc([C@]23COC[C@H]2CN(Cc2nccs2)C3)o1.O=C(O)C(F)(F)F", "Percent Effect": -6.391}, {"compound": "Cc1nc(C(=O)N2C[C@@H]3COC[C@]3(COCc3cccnc3)C2)cs1", "Percent Effect": -15.42}, {"compound": "CC(C)c1nnc2sc(CC3CCS(=O)(=O)CC3)nn12", "Percent Effect": -25.36}, {"compound": "Cc1ccc(CCc2nc(C3CCOC3)no2)o1", "note": "(centres undefined)", "Percent Effect": 90.49}, {"compound": "CC(O)CN1CCN(C(=O)c2cccn2Cc2ccncc2)CC1", "note": "(centres undefined)", "Percent Effect": -5.756}, {"compound": "Cc1cc(C2CCCN2C(=O)NCc2ccccn2)on1", "note": "(centres undefined)", "Percent Effect": -32.12}, {"compound": "CCCN1CCCC2(CCN(Cc3cncn3C3CCCC3)C2)C1=O", "note": "(centres undefined)", "Percent Effect": 1.607}, {"compound": "Cc1noc(CN(C)Cc2ccc3c(c2)OCO3)n1", "Percent Effect": 95.73}, {"compound": "COc1ccc(CN(C)[C@@H]2CN(C(=O)c3cnn(C)c3)C[C@H]2O)cc1", "Percent Effect": 88.16}, {"compound": "O=C(C1CC1)N1C[C@@H](F)[C@@H](OCc2nc3ccccc3[nH]2)C1", "Percent Effect": -5.445}, {"compound": "CCc1nc(CCNC(=O)C2CCOC2)sc1C", "note": "(centres undefined)", "Percent Effect": -3.855}, {"compound": "Cn1ccnc1CN1CCN(Cc2ccncc2)[C@@H]2CS(=O)(=O)C[C@@H]21", "Percent Effect": 120.1}, {"compound": "COc1ccc(C(=O)N2CC[C@H](CO)[C@H](O)C2)c(C)c1", "Percent Effect": -8.532}, {"compound": "COc1cc(CN2CCCC2)ccc1Oc1ncccc1C(F)(F)F", "Percent Effect": 26.33}, {"compound": "COCCOc1ncccc1C(=O)N1CCCC(n2ccnc2C)C1", "note": "(centres undefined)", "Percent Effect": 113.9}, {"compound": "CNC(=O)C(CC(C)C)NC(=O)c1cccc(-c2nc(C)cs2)c1", "note": "(centres undefined)", "Percent Effect": 8.267}, {"compound": "CC(Cn1cccn1)NC(=O)Cc1cccs1", "note": "(centres undefined)", "Percent Effect": 8.385}, {"compound": "CCOC(C)c1noc(CN(C)C(=O)c2ccncc2)n1", "note": "(centres undefined)", "Percent Effect": -13.27}, {"compound": "c1ccc(-c2cc(CC3(NCc4ncc[nH]4)COC3)no2)cc1", "Percent Effect": -5.291}, {"compound": "COCC1CN(CC2CC2)Cc2nn(C)cc21.O=C(O)C(F)(F)F", "note": "(centres undefined)", "Percent Effect": -11.2}, {"compound": "CN1CCN(c2cc(CCNC(=O)C3CCC3)nc(C3CC3)n2)CC1", "Percent Effect": -16.77}, {"compound": "CCS(=O)(=O)N1CCc2c(COCc3ccncc3)cncc2C1", "Percent Effect": 118.3}, {"compound": "CN(CC(=O)N1CC(C)(C)[C@](O)(C2CC2)C1)Cc1ccncc1", "Percent Effect": -13.6}, {"compound": "Cc1nc(CN(C)Cc2nc(-c3sccc3C)oc2C)no1", "Percent Effect": -9.354}, {"compound": "Fc1cnc(N2C[C@@H](OCC3CCOCC3)[C@H]3OCCC[C@H]32)nc1.O=C(O)C(F)(F)F", "Percent Effect": 83.11}, {"compound": "Cc1ccoc1C(=O)NCCOc1ncc(Cl)cc1Cl", "Percent Effect": -11.16}, {"compound": "CCNc1nc(-c2cccnc2)c(-c2ccnc(N3CCOCC3)n2)s1", "Percent Effect": 59.36}, {"compound": "O=C(O)C(F)(F)F.O=S(=O)(C1CC1)N1CC[C@]2(C[C@@H](Oc3ccccn3)CO2)C1", "Percent Effect": -7.855}, {"compound": "COc1ccc(CN2CCC(CO)(Cc3ccc(Cl)cc3)CC2)c(O)c1", "Percent Effect": -0.5928}, {"compound": "Cc1nc(CC(=O)N2CCC(Nc3cccnn3)CC2)cs1", "Percent Effect": 10.36}, {"compound": "CC(NC(=O)Nc1cccnc1N1CCOCC1)c1ccncc1", "note": "(centres undefined)", "Percent Effect": -4.832}, {"compound": "COc1ncnc(N)c1CNCCc1ccc(-n2cccn2)cc1", "Percent Effect": 93.72}, {"compound": "CN(C)C(=O)CNC(=O)c1cc(Br)c2c(c1)OCCO2", "Percent Effect": -3.612}, {"compound": "COc1ccccc1CN(Cc1nc(Cc2ccccc2)no1)C1CC1", "Percent Effect": 122.2}, {"compound": "CO[C@@H]1CN(c2ccccc2)S(=O)(=O)[C@@]12CCN(Cc1ccccc1)C2", "Percent Effect": 116.8}, {"compound": "CC1CCN(C(=O)c2cccc(CN3CCOCC3)c2)CC1", "Percent Effect": 117.9}, {"compound": "Fc1cccc(-n2ccc(CN3CCCC3Cn3cccn3)n2)c1", "note": "(centres undefined)", "Percent Effect": 141.1}, {"compound": "CCc1oc(C(=O)N2CCCC(c3nnn[nH]3)C2)cc1C", "note": "(centres undefined)", "Percent Effect": -3.531}, {"compound": "CN(C)CC(=O)N1CCO[C@@H]2CC(COCc3ccncc3)C[C@H]21", "note": "(some centres undefined)", "Percent Effect": 100.6}, {"compound": "CC(C)CN1CC(C(=O)NCc2cccnc2-n2cccn2)CC1=O", "note": "(centres undefined)", "Percent Effect": 126}, {"compound": "CC(c1ccccn1)N(C)C(=O)NCCn1c(=O)oc2ccccc21", "note": "(centres undefined)", "Percent Effect": -13.01}, {"compound": "CC(C)c1nc2c(n1C)CCN(Cc1nc(-c3cccs3)no1)C2", "Percent Effect": -3.537}, {"compound": "Cc1ccc(CN2CCC3(CC2)CCN(Cc2ccco2)CC3)cc1.O=C(O)C(F)(F)F.O=C(O)C(F)(F)F", "Percent Effect": 0.5302}, {"compound": "Cc1ccccc1OCCC(=O)N1CCCC(n2cncn2)C1", "note": "(centres undefined)", "Percent Effect": -9.445}, {"compound": "CCn1cnnc1CNC(=O)N(C)Cc1ccc(Cl)cc1Cl", "Percent Effect": -3.326}, {"compound": "CCCN(Cc1ccc(C#N)cc1)Cc1nnsc1Cl", "Percent Effect": 8.987}, {"compound": "FC(F)(F)Oc1ccc(-c2noc([C@@H]3Cc4nc[nH]c4CN3)n2)cc1", "Percent Effect": -8.285}, {"compound": "CCn1c(SC)nnc1C1CCN(C(=O)N2CCCC2)CC1", "Percent Effect": 139.7}, {"compound": "N#Cc1cccc(N2CC3(CCN(C(=O)c4cccnc4)C3)CC2=O)c1.O=C(O)C(F)(F)F", "note": "(centres undefined)", "Percent Effect": 6.163}, {"compound": "CCc1cnc(N2CC[C@@H]3CN(CCC(C)C)S(=O)(=O)[C@@H]3CC2)nc1.O=C(O)C(F)(F)F", "Percent Effect": -2.106}, {"compound": "COc1cccc(N2CCC(CNC(=O)N(C)Cc3ccco3)C2)c1", "note": "(centres undefined)", "Percent Effect": -2.761}, {"compound": "CS(=O)(=O)N1CCOC(CNC(=O)c2cccc(C#N)c2)C1", "note": "(centres undefined)", "Percent Effect": -22.73}, {"compound": "CCC(=O)N1CCC2(CC1)CC(Oc1ccccc1)CO2", "note": "(centres undefined)", "Percent Effect": -6.284}, {"compound": "CCc1cc(NC(=O)C2CCCN(C(=O)NCC(C)C)C2)[nH]n1", "note": "(centres undefined)", "Percent Effect": 96.52}, {"compound": "Cc1ccc(C(=O)NC2CCN(C)CC2)cc1N(C)S(C)(=O)=O", "Percent Effect": 12.36}, {"compound": "COC1CCN(CCNC(=O)NCC(C)c2cccc(C)c2)CC1", "note": "(centres undefined)", "Percent Effect": 5.114}, {"compound": "CN1CCC(CNC(=O)c2ccc3cccc(Cl)c3n2)C1", "note": "(centres undefined)", "Percent Effect": 16.58}, {"compound": "COCCN1CCOCC12CCN(c1cnccn1)CC2.O=C(O)C(F)(F)F", "Percent Effect": 110.8}, {"compound": "CC(C)C(=O)N1CCC2(CC1)NC(=O)[C@H]1CN(Cc3cccnc3)C[C@H]12", "Percent Effect": -21.16}, {"compound": "Cc1cc(C)c(C(=O)NCCNc2ncnc3ccccc23)c(=O)[nH]1", "Percent Effect": -7.4}, {"compound": "CN(CCNC(=O)N1CCCC1)C(=O)OC(C)(C)C", "Percent Effect": -14.2}, {"compound": "CC(O)c1cn(C2CCN(C(=O)C3(C)CCN(C)CC3)CC2)nn1", "note": "(centres undefined)", "Percent Effect": 3.786}, {"compound": "COCCN(C(=O)c1ccn(-c2ccc(OC)cc2)n1)C(C)C(N)=O", "note": "(centres undefined)", "Percent Effect": 143}, {"compound": "CC(=O)Nc1nc(C)c(S(=O)(=O)NCCc2ccccn2)s1", "Percent Effect": 90.82}, {"compound": "Cc1ccc([C@]2(O)CC[C@H]3CN(Cc4cccc(Cl)c4Cl)C[C@H]32)nc1.O=C(O)CC(O)(CC(=O)O)C(=O)O", "Percent Effect": -1.737}, {"compound": "Cc1nc(CNC(=O)NC2CCN(c3ncccn3)CC2)cs1", "Percent Effect": 78.89}, {"compound": "CS(=O)(=O)NCC1CCCCN1C(=O)c1csc(-c2ccsc2)n1", "note": "(centres undefined)", "Percent Effect": 11.05}, {"compound": "CCOc1cccc(C(C)NCc2c(C)nn(C)c2N(C)C)c1", "note": "(centres undefined)", "Percent Effect": 98.21}, {"compound": "Cc1cc(CN2CCN(C(c3ccccc3)c3ccccc3)CC2)no1", "Percent Effect": -4.667}, {"compound": "CCC1CN(CC(=O)NC(C)C)CCO1", "note": "(centres undefined)", "Percent Effect": -17.56}, {"compound": "Cn1ncc2c1NC(=O)CC2c1ccc(O)cc1", "note": "(centres undefined)", "Percent Effect": 38.62}, {"compound": "CCC[C@@H]1CN(C(=O)c2cnc3ccccc3c2)C[C@H]1NS(C)(=O)=O", "Percent Effect": -44.49}, {"compound": "Cn1ccc(C(=O)N2CCOC(c3ccccc3)C2)cc1=O", "note": "(centres undefined)", "Percent Effect": -8.227}, {"compound": "COc1ccc(C2CC(=O)NCc3nc4ccccn4c32)cn1", "note": "(centres undefined)", "Percent Effect": -7.087}]}]}
